Measured values published in the supplement of paper PMC10849652.
Targets with a hit are over-represented here; the source holds about 7,900 in all. About 0.6% of all pairs of compound and target were hits.

Legend:
Assay in all cases: log2 fold change, soluble protein after heating vs DMSO (PISA); higher = thermal stabilisation; K562 cells, 10 uM, 30 min; active = over 0.2 and 3.5 SD of the protein, either way, in both replicates (recomputed)
[1] = compound: CS(=O)(=O)c1ccc(-c2cnc(N)c(C(=O)Nc3ccccc3)n2)cc1
Outline: (§1)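 Values are thermal stability changes relative to control samples and are taken from duplicates. They are stated as log2 fold changes. Before quantification by TMTpro 16plex LC-MS/MS with equalised channel sums, K562 cells at 2×10^6 cells/mL were treated with 10 μM compound for 30 min, heated in aliquots for 3 min across 48°C-58°C, pooled, extracted in PBS with 0.5% NP-40 at 4°C, and centrifuged at 21,000xg for 90 min to give the soluble supernatant.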

crizotinib = compound: C[C@@H](Oc1cc(-c2cnn(C3CCNCC3)c2)cnc1N)c1c(Cl)ccc(F)c1Cl [crizotinib]
Outline: as §1

[2] = compound: C[C@@H]1COCCN1C2=NC(=NC(=C2)C3(CC3)S(=O)(=O)C)C4=C5C=CNC5=CC=C4
Outline: as §1

[3] = compound: C[C@H](C1=CC=C(C=C1)C(=O)NC2=C3C=CNC3=NC=C2)N
Outline: as §1

duvelisib = compound: C[C@H](Nc1ncnc2nc[nH]c12)c1cc2cccc(Cl)c2c(=O)n1-c1ccccc1 [duvelisib]
Outline: as §1

gandotinib = compound: Cc1cc(Nc2cc(CN3CCOCC3)c3nc(C)c(Cc4ccc(Cl)cc4F)n3n2)n[nH]1 [gandotinib]
Outline: as §1

tozasertib = compound: Cc1cc(Nc2cc(N3CCN(C)CC3)nc(Sc3ccc(NC(=O)C4CC4)cc3)n2)n[nH]1 [tozasertib]
Outline: as §1

[4] = compound: Cc1cc(SCc2sc(-c3ccc(C(F)(F)F)cc3)nc2C)ccc1OCC(=O)O
Outline: as §1

doramapimod = compound: Cc1ccc(-n2nc(C(C)(C)C)cc2NC(=O)Nc2ccc(OCCN3CCOCC3)c3ccccc23)cc1 [doramapimod]
Outline: as §1

ispinesib = compound: Cc1ccc(C(=O)N(CCCN)[C@@H](c2nc3cc(Cl)ccc3c(=O)n2Cc2ccccc2)C(C)C)cc1 [ispinesib]
Outline: as §1

Measured: log2 fold change

HMOX2 (UniProt P30519)
inactive: [1] 0.07 | crizotinib -0.03 | [2] 0.022 | [3] 0.008 | duvelisib 0.011 | gandotinib 0.017 | tozasertib -0.007 | [4] 0.041 | doramapimod 0.062 | ispinesib -0.028

FECH isoform 2 (UniProt P22830)
UniProt P22830, sequence (P22830 whole entry, looked up): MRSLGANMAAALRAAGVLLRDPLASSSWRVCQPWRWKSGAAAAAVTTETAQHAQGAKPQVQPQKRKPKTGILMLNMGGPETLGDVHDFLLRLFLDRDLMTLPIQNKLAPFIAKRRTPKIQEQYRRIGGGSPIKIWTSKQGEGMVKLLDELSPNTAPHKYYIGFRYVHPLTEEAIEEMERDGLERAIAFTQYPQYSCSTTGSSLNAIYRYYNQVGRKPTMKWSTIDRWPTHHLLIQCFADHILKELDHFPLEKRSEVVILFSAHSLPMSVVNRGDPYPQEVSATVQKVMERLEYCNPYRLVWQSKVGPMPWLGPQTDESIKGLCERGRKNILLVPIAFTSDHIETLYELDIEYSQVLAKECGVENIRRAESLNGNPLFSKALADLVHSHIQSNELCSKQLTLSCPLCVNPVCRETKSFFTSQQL
inactive: [1] 0.527 | crizotinib 0.021 | [2] 0.161 | [3] -0.12 | duvelisib 0.263 | gandotinib 0.178 | tozasertib 0.162 | [4] 0.029 | doramapimod 0.071 | ispinesib -0.37

GEMIN5 (UniProt Q8TEQ6)
inactive: [1] -0.004 | crizotinib -0.047 | [2] 0.038 | [3] 0.02 | duvelisib -0.006 | gandotinib -0.082 | tozasertib 0.016 | [4] 0.055 | doramapimod -0.001 | ispinesib -0.088

IFT80 isoform 3 (UniProt Q9P2H3)
inactive: [1] -0.019 | crizotinib -0.01 | [2] 0.069 | [3] -0.031 | duvelisib 0.057 | gandotinib 0.053 | tozasertib -0.071 | [4] 0.05 | doramapimod 0.069 | ispinesib -0.051

HIP1R (UniProt O75146)
inactive: [1] 0.016 | crizotinib -0.1 | [2] 0.058 | [3] 0.026 | duvelisib -0.045 | gandotinib -0.069 | tozasertib -0.008 | [4] 0.029 | doramapimod 0.007 | ispinesib -0.097

GPX4 (UniProt P36969)
inactive: [1] 0.014 | crizotinib 0.079 | [2] 0.011 | [3] -0.072 | duvelisib 0.055 | gandotinib 0.013 | tozasertib 0.023 | [4] -0.017 | doramapimod -0.039 | ispinesib 0.213

HP1BP3 (UniProt Q5SSJ5)
inactive: [1] 0.002 | crizotinib -0.121 | [2] -0.013 | [3] 0.163 | duvelisib -0.097 | gandotinib 0.039 | tozasertib -0.011 | [4] 0.121 | doramapimod 0.035 | ispinesib -0.079

HOOK3 (UniProt Q86VS8)
UniProt Q86VS8, sequence (Q86VS8 whole entry, looked up): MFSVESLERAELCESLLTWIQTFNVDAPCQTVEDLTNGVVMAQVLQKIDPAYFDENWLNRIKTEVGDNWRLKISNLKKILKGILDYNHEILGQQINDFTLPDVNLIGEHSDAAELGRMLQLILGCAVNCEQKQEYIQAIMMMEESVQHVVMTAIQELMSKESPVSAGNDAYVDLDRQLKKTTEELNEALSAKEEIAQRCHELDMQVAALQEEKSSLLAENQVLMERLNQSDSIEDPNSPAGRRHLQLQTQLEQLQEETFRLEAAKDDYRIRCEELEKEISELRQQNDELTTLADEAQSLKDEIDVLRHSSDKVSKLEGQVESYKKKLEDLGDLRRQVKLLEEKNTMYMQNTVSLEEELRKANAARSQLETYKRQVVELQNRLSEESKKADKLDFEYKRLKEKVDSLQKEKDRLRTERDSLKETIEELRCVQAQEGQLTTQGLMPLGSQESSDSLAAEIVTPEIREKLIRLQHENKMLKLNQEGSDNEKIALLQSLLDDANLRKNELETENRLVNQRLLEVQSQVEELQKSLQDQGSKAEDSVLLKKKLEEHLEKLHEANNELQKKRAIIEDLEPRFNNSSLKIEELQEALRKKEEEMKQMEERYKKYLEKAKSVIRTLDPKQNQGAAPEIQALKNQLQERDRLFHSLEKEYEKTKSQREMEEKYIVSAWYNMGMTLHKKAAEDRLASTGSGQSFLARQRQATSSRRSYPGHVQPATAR
inactive: [1] -0.042 | crizotinib -0.123 | [2] -0.05 | [3] 0.036 | duvelisib 0.05 | gandotinib -0.067 | tozasertib 0.037 | [4] 0.033 | doramapimod 0.019 | ispinesib -0.199

GGT7 (UniProt Q9UJ14)
UniProt Q9UJ14, sequence (Q9UJ14 whole entry, looked up): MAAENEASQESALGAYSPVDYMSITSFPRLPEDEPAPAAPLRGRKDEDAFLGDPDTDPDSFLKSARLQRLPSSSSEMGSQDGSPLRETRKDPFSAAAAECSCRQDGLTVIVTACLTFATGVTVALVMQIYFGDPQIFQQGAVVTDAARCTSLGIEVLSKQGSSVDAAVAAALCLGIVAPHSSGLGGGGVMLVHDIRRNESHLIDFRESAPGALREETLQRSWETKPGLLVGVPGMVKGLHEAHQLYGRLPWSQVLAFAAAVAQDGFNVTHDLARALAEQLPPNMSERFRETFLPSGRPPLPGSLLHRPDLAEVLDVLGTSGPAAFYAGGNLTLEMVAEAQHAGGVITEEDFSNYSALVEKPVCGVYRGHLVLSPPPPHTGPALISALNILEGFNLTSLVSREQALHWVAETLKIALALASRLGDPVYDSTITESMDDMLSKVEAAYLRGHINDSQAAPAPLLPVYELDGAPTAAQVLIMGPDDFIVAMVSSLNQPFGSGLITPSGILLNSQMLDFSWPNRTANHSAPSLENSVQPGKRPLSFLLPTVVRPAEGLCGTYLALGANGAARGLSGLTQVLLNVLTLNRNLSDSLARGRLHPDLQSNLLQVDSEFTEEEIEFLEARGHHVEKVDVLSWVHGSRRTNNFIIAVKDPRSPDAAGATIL
inactive: [1] 0.035 | crizotinib 0.013 | [2] -0.128 | [3] 0.013 | duvelisib -0.045 | gandotinib -0.03 | tozasertib -0.049 | [4] -0.091 | doramapimod 0.023 | ispinesib -0.032

HMGB3 (UniProt O15347)
UniProt O15347, sequence (O15347 whole entry, looked up): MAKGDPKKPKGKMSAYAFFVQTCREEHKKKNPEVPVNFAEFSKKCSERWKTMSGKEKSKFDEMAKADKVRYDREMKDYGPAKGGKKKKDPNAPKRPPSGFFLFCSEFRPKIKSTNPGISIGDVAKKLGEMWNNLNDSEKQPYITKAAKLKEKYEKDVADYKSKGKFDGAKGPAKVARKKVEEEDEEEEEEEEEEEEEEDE
inactive: [1] 0.045 | crizotinib 0.026 | [2] -0.018 | [3] -0.071 | duvelisib 0.01 | gandotinib 0.01 | tozasertib 0.029 | [4] -0.001 | doramapimod 0.002 | ispinesib 0.1

GABARAPL2 (UniProt P60520)
UniProt P60520, sequence (P60520 whole entry, looked up): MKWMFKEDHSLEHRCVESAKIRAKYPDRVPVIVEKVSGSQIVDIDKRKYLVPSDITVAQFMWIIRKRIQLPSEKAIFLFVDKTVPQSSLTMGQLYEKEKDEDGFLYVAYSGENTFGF
inactive: [1] 0.081 | crizotinib -0.178 | [2] 0.036 | [3] 0.006 | duvelisib 0.053 | gandotinib 0.039 | tozasertib 0.031 | [4] 0.005 | doramapimod -0.073 | ispinesib -0.151

FBXO3 (UniProt Q9UK99)
inactive: [1] 0.055 | crizotinib 0.005 | [2] -0.095 | [3] 0.008 | duvelisib -0.025 | gandotinib -0.112 | tozasertib -0.046 | [4] -0.025 | doramapimod -0.003 | ispinesib 0.082

HMGN1 (UniProt P05114)
UniProt P05114, sequence (P05114 whole entry, looked up): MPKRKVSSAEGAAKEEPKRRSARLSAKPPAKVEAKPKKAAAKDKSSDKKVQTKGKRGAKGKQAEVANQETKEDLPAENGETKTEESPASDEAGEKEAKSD
inactive: [1] -0.067 | crizotinib 0.055 | [2] -0.034 | [3] 0.058 | duvelisib -0.045 | gandotinib 0.094 | tozasertib 0.015 | [4] -0.027 | doramapimod 0.013 | ispinesib -0.042

GTF2E1 (UniProt P29083)
inactive: [1] 0.008 | crizotinib 0.02 | [2] 0.118 | [3] -0.088 | duvelisib 0.035 | gandotinib -0.011 | tozasertib 0.046 | [4] 0.059 | doramapimod -0.03 | ispinesib -0.028

FIBP (UniProt O43427)
UniProt O43427, sequence (O43427 whole entry, looked up): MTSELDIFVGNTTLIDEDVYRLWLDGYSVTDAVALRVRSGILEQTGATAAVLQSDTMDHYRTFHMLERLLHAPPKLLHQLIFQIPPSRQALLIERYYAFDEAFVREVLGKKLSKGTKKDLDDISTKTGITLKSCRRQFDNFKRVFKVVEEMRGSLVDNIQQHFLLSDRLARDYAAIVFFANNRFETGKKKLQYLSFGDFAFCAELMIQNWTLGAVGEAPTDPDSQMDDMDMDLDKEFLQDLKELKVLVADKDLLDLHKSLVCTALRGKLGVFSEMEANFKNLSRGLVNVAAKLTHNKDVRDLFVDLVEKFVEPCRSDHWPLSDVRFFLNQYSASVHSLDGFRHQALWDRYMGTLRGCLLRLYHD
inactive: [1] 0.022 | crizotinib -0.043 | [2] 0.257 | [3] 0.118 | duvelisib 0.041 | gandotinib -0.094 | tozasertib -0.144 | [4] 0.02 | doramapimod -0.048 | ispinesib -0.052

GDI1 (UniProt P31150)
inactive: [1] 0.018 | crizotinib 0.026 | [2] 0.061 | [3] -0.054 | duvelisib 0.014 | gandotinib -0.049 | tozasertib 0.004 | [4] -0.009 | doramapimod -0.027 | ispinesib 0.084

FNTA (UniProt P49354)
inactive: [1] 0.073 | crizotinib 0.069 | [2] 0.077 | [3] -0.005 | duvelisib 0.014 | gandotinib 0.057 | tozasertib -0.017 | [4] -0.014 | doramapimod -0.043 | ispinesib 0.06

GMEB2 (UniProt Q9UKD1)
UniProt Q9UKD1, sequence (Q9UKD1 whole entry, looked up): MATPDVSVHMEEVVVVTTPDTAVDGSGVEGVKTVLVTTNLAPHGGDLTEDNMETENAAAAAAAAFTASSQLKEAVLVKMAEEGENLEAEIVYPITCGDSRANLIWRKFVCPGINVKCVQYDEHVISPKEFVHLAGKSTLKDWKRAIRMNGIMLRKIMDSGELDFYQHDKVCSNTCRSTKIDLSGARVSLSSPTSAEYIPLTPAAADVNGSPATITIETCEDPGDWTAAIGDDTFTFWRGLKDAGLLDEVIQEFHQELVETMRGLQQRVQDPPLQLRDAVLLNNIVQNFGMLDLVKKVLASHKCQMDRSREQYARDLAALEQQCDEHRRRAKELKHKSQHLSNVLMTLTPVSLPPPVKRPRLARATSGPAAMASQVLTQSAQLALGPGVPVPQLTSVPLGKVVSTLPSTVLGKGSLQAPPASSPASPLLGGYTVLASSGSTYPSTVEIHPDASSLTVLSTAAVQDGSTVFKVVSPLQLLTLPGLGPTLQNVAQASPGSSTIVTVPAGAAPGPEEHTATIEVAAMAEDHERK
inactive: [1] -0.012 | crizotinib 0.041 | [2] -0.063 | [3] -0.09 | duvelisib -0.028 | gandotinib -0.001 | tozasertib 0.051 | [4] 0.009 | doramapimod 0.053 | ispinesib 0.071

GTF3A (UniProt Q92664)
inactive: [1] -0.002 | crizotinib -0.145 | [2] 0.015 | [3] 0.078 | duvelisib 0.019 | gandotinib 0.023 | tozasertib -0.025 | [4] 0.023 | doramapimod -0.001

IFT74 (UniProt Q96LB3)
inactive: [1] 0.21 | crizotinib -0.04 | [2] 0.014 | [3] 0.088 | duvelisib 0.068 | gandotinib -0.02 | tozasertib -0.136 | [4] -0.094 | doramapimod 0.095 | ispinesib -0.133

FLNA (UniProt P21333)
inactive: [1] 0.014 | crizotinib -0.078 | [2] -0.01 | [3] 0.04 | duvelisib -0.014 | gandotinib -0.045 | tozasertib 0.108 | [4] 0.127 | doramapimod -0.013 | ispinesib -0.025

GLB1 (UniProt P16278)
UniProt P16278, sequence (P16278 whole entry, looked up): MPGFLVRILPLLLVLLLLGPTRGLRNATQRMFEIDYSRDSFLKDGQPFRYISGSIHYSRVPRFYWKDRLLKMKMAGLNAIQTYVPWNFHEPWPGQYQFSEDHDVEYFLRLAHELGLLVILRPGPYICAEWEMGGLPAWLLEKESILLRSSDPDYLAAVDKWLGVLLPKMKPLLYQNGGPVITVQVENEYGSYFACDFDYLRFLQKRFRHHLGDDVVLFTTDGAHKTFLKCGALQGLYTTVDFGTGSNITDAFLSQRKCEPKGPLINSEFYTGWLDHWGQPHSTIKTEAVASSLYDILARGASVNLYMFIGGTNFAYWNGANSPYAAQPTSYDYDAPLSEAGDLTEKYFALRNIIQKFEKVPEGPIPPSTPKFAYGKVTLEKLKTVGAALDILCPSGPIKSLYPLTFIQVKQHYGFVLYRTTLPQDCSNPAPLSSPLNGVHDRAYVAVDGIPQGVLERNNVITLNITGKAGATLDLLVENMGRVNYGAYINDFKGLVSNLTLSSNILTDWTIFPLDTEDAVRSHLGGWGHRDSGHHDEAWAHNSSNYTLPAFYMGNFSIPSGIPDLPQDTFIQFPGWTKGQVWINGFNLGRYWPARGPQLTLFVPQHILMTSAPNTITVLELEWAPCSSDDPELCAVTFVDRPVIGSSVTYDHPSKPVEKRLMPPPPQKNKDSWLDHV
active: crizotinib -0.221 | ispinesib -0.255
inactive: [1] 0.024 | [2] -0.074 | [3] 0.007 | duvelisib -0.022 | gandotinib 0 | tozasertib 0.036 | [4] -0.004 | doramapimod 0.013

FUNDC1 (UniProt Q8IVP5)
inactive: [1] 0.046

GOLPH3 (UniProt Q9H4A6)
active: ispinesib 0.379
inactive: [1] -0.028 | crizotinib 0.176 | [2] 0.006 | [3] -0.038 | duvelisib 0.047 | gandotinib -0.112 | tozasertib 0.024 | [4] 0.012 | doramapimod -0.011

FRA10AC1 isoform 3 (UniProt Q70Z53)
inactive: [1] -0.082 | crizotinib 0.201 | [2] 0.059 | [3] 0.029 | duvelisib 0.07 | gandotinib 0.189 | tozasertib -0.123 | [4] -0.116 | doramapimod -0.044

HECTD1 (UniProt Q9ULT8)
inactive: [1] -0.034 | crizotinib 0.084 | [2] 0.129 | [3] 0.072 | duvelisib -0.091 | gandotinib -0.062 | tozasertib 0.002 | [4] 0.06 | doramapimod -0.062 | ispinesib -0.126

GLUD1 (UniProt P00367)
UniProt P00367, sequence (P00367 whole entry, looked up): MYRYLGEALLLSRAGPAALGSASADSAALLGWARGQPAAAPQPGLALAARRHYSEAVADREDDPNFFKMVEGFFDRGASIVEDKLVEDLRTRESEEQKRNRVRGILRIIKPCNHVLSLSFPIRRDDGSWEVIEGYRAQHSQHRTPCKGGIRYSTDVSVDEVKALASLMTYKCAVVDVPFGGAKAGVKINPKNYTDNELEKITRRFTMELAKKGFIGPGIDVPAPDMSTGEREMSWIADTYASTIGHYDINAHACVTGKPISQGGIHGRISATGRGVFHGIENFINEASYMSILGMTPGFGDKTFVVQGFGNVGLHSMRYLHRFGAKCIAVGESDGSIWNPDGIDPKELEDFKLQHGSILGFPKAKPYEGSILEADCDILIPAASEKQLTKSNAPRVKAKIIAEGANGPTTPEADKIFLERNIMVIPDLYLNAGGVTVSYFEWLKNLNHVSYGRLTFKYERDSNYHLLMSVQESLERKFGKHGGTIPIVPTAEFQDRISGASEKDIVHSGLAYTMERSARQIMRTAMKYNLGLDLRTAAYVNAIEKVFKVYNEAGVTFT
inactive: [1] 0.16 | crizotinib -0.016 | [2] 0.058 | [3] 0.005 | duvelisib 0.006 | gandotinib 0.141 | tozasertib -0.071 | [4] -0.057 | doramapimod 0.048 | ispinesib -0.048

IGF2BP2 (UniProt Q9Y6M1)
inactive: [1] 0.009 | crizotinib -0.062 | [2] -0.186 | duvelisib -0.161 | gandotinib 0.139 | tozasertib 0.012 | [4] 0.158 | doramapimod 0.288 | ispinesib -0.182
active: [3] 0.531

FANCD2 isoform 1 (UniProt Q9BXW9)
inactive: [1] -0.056 | crizotinib -0.052 | [2] 0.127 | [3] -0.014 | duvelisib -0.014 | gandotinib -0.135 | tozasertib 0.003 | [4] 0.034 | doramapimod 0.004 | ispinesib -0.096

FDXR isoform 7 (UniProt P22570)
UniProt P22570, sequence (P22570 whole entry, looked up): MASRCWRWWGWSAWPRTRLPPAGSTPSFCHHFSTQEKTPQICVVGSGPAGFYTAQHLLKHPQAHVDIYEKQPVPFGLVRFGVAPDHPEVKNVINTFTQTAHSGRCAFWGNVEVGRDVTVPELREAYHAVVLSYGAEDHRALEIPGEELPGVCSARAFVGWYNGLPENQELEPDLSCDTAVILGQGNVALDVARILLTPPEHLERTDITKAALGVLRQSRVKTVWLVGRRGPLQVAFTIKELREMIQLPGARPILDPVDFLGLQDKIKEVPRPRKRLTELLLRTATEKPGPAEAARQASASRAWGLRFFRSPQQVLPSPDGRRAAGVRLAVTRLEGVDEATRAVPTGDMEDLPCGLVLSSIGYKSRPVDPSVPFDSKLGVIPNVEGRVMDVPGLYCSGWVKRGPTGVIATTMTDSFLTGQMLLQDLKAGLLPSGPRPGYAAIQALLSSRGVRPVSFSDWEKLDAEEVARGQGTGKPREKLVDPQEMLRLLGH
inactive: [1] 0.038 | crizotinib -0.036 | [2] 0.117 | [3] -0.01 | duvelisib 0.11 | gandotinib -0.064 | tozasertib -0.105 | [4] 0.023 | doramapimod -0.013 | ispinesib -0.138

GBF1 (UniProt Q92538)
inactive: [1] -0.032 | crizotinib -0.131 | [2] 0.023 | [3] 0.08 | duvelisib -0.028 | gandotinib -0.197 | tozasertib 0.039 | [4] 0.041 | doramapimod 0.059 | ispinesib 0.012
